In ChEMBL document CHEMBL2218924, “A broad activity screen in support of a chemogenomic map for kinase signalling research and drug discovery” (Biochem J, 2013):

Assays:
[1] = biological target: T1, Ephrin type-A receptor 3 (Homo sapiens) (UniProt P29320); conditions: at 10 µM
T1 sequence (whole entry): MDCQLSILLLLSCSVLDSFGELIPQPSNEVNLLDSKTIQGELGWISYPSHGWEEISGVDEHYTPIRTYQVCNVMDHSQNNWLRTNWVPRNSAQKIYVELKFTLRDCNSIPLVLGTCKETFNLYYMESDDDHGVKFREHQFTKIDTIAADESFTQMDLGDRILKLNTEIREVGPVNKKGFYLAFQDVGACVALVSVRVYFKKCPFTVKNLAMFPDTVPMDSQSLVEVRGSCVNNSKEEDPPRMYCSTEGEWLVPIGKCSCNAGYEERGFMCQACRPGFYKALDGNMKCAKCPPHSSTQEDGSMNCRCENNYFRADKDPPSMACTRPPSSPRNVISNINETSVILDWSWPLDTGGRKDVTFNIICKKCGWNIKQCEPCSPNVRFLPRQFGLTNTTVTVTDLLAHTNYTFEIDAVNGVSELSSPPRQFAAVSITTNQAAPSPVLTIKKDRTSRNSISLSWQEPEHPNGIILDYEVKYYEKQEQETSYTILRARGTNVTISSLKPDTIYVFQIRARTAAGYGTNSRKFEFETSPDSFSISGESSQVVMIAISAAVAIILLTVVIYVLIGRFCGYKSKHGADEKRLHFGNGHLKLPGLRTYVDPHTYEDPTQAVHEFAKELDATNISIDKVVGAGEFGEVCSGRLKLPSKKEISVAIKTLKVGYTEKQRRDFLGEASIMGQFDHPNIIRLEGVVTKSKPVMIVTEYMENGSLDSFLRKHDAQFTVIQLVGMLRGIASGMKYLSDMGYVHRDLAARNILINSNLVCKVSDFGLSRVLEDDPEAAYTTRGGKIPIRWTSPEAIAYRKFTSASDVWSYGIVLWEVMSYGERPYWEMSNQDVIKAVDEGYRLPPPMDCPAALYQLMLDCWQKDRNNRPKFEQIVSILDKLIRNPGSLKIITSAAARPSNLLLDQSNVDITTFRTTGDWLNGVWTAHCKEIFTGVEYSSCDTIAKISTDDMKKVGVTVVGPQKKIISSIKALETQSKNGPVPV

[2] = biological target: Ephrin type-A receptor 4 (Homo sapiens) (UniProt P54764); conditions: at 1 µM
Chain of Ephrin type-A receptor 4 (Homo sapiens) (P54764 whole entry): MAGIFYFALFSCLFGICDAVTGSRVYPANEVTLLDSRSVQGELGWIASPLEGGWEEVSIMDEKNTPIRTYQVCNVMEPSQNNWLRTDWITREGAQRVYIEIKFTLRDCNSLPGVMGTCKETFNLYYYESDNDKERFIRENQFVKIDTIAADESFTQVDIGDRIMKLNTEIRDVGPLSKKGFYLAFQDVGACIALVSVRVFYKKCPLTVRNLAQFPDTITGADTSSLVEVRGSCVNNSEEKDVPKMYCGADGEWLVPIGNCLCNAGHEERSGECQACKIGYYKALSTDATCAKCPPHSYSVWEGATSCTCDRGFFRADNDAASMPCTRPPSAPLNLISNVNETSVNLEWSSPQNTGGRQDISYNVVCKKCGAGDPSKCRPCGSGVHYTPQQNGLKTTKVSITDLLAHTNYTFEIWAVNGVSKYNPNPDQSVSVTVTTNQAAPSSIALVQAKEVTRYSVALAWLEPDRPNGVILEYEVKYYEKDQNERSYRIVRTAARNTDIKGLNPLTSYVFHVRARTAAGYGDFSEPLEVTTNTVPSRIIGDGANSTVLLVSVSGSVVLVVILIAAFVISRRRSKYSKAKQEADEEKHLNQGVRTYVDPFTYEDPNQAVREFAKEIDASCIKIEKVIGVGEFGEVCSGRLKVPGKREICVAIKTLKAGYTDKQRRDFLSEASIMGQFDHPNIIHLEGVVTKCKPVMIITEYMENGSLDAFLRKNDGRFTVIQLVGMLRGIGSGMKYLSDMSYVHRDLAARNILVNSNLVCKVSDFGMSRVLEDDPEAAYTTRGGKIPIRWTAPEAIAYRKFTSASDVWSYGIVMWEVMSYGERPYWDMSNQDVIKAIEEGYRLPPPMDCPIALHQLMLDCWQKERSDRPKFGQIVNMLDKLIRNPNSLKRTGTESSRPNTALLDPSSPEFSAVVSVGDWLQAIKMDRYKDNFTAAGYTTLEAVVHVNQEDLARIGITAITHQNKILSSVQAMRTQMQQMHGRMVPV

[3] = biological target: Ephrin type-A receptor 4 (Homo sapiens) (UniProt P54764); conditions: at 10 µM
[4] = biological target: Ephrin type-A receptor 5 (Homo sapiens) (UniProt P54756); conditions: at 1 µM
Chain of Ephrin type-A receptor 5 (Homo sapiens) (P54756 whole entry): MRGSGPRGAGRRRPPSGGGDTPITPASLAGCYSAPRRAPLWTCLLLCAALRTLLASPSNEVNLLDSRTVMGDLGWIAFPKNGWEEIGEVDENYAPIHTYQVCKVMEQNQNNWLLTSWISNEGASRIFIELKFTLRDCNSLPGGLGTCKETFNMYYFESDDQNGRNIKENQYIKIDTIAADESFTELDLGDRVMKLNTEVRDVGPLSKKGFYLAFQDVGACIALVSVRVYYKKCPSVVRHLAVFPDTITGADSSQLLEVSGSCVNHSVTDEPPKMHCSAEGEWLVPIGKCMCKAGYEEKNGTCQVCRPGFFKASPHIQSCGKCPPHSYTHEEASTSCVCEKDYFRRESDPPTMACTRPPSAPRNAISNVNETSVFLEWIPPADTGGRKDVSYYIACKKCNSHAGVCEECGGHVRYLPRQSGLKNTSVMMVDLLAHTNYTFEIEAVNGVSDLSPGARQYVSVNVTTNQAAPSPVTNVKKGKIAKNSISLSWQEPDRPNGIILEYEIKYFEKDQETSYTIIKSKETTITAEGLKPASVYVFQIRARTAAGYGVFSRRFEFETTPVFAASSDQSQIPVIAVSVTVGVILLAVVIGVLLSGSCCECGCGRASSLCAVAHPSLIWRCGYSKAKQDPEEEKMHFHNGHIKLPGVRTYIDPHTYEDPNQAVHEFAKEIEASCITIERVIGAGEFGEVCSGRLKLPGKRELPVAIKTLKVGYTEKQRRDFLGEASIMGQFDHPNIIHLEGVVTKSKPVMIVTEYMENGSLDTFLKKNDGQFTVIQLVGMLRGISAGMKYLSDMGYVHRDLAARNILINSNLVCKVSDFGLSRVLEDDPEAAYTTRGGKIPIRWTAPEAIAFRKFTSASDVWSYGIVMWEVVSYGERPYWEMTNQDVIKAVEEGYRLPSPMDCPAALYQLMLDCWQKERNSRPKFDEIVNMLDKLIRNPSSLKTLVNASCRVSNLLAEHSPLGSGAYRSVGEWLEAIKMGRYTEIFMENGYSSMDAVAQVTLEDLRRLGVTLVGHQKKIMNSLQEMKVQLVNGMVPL

[5] = biological target: Ephrin type-A receptor 5 (Homo sapiens) (UniProt P54756); conditions: at 10 µM
[6] = biological target: Ephrin type-A receptor 7 (Homo sapiens) (UniProt Q15375); conditions: at 1 µM
Chain of Ephrin type-A receptor 7 (Homo sapiens) (Q15375 28-998 limits assumed): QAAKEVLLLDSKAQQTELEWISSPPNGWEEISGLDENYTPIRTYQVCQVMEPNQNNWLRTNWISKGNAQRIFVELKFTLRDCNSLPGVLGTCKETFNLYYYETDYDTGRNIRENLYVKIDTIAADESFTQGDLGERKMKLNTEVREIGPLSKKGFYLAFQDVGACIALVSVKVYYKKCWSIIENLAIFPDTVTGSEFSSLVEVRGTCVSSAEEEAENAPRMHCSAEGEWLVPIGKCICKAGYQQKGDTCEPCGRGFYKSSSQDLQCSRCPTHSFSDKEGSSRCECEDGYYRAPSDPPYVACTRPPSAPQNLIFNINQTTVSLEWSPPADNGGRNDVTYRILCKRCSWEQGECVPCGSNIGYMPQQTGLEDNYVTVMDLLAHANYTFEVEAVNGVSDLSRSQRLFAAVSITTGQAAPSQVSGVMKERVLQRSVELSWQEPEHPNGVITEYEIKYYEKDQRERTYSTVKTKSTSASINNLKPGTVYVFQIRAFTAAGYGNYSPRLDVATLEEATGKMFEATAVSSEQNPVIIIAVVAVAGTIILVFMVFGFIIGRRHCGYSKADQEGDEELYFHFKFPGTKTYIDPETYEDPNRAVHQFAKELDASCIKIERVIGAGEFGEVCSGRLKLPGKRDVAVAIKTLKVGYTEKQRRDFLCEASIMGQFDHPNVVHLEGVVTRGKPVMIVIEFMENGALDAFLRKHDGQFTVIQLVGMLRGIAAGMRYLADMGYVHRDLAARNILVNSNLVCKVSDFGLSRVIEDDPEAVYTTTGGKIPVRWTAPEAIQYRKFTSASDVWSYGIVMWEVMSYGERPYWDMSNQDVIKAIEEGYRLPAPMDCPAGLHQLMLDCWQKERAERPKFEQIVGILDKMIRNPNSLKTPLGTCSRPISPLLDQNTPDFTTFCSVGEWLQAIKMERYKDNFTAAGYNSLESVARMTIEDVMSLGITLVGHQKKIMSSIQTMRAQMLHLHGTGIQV

[7] = biological target: Ephrin type-A receptor 7 (Homo sapiens) (UniProt Q15375); conditions: at 10 µM
[8] = biological target: T2, Ephrin type-A receptor 8 (Homo sapiens) (UniProt P29322); conditions: at 1 µM
T2 sequence (whole entry): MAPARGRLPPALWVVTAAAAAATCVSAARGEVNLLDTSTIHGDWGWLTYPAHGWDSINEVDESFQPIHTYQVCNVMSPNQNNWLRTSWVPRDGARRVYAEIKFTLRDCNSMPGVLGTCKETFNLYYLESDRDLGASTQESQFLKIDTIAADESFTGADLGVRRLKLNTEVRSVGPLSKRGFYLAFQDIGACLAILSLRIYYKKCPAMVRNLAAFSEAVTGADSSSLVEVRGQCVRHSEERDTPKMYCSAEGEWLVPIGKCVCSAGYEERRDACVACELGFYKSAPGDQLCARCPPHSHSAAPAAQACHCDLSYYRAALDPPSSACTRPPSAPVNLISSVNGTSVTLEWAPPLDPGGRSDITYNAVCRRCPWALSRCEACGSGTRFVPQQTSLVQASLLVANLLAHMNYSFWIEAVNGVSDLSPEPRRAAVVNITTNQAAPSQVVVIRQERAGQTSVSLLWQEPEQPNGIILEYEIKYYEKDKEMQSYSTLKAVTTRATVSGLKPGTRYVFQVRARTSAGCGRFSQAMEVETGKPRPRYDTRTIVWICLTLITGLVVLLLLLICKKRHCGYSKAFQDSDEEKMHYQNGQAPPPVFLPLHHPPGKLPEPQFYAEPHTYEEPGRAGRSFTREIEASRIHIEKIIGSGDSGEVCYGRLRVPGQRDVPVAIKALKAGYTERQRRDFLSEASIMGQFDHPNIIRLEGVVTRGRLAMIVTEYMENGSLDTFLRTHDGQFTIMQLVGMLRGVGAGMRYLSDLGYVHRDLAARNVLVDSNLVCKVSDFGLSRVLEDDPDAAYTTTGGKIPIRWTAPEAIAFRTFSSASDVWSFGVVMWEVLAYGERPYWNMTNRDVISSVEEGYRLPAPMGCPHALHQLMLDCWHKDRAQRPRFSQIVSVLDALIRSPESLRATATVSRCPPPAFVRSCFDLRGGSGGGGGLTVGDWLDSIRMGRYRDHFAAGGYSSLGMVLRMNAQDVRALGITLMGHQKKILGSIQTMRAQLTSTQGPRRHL

[9] = biological target: T2, Ephrin type-A receptor 8 (Homo sapiens); conditions: at 10 µM
[10] = biological target: T3, Ephrin type-B receptor 1 (Homo sapiens) (UniProt P54762); conditions: at 1 µM
T3 sequence (whole entry): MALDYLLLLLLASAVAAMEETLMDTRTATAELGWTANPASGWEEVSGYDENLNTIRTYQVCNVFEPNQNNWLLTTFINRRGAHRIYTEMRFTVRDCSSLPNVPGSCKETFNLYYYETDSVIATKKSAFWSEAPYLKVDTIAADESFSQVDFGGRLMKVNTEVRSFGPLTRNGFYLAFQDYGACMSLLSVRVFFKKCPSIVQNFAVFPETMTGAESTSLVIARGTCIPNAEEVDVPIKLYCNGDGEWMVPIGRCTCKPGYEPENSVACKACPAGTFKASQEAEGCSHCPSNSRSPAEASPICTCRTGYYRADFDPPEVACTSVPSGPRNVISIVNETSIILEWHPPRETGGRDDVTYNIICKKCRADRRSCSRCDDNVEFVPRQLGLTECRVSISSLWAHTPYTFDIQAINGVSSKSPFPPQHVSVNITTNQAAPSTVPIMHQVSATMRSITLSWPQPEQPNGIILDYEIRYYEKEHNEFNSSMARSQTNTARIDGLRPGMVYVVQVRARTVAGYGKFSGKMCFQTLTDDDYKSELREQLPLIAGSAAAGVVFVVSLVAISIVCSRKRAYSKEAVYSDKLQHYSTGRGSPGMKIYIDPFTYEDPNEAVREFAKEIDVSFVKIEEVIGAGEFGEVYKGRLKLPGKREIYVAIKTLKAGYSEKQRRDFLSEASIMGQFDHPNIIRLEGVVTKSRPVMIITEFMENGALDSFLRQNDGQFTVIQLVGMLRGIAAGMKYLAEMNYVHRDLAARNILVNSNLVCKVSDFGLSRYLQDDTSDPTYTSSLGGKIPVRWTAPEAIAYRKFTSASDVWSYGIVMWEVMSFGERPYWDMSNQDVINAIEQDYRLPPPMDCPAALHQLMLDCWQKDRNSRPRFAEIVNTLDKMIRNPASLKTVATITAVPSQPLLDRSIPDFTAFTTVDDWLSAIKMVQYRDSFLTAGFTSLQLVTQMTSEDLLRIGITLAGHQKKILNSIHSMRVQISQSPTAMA

For `Nc1n[nH]c2nnc(-c3c(-c4ccccc4)nn4ccccc34)cc12`, the residual activity [1] was 93%, the residual activity [2] was 104% and the residual activity [3] was 100%. The residual activity [4] was 91%, the residual activity [5] was 94% and the residual activity [6] was 91%. The residual activity [7] was 83%, the residual activity [8] was 91% and the residual activity [9] was 80%. For the same molecule, the residual activity [10] was 98%.
